The values that follow come from PMC4336329 (PLoS ONE, 2015).

SMILES strings stand for the structures. About 14,000 (4.5%) of roughly 310,000 compounds showed an effect of 50% or more. Effects have a minus sign here. Shown is part of a subset that was picked to be rich in strong results.
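Further: peak tail current of the secondary pulse compared with the same well before compound.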

The target of the assay is human ether-à-go-go-related gene (hERG) potassium channel (human, UniProt Q12809). Briefly: primary screen, population patch clamp on CHO cells stably expressing hERG; higher = less effect of the substance.
Sequence of human ether-à-go-go-related gene (hERG) potassium channel (Q12809 whole entry, looked up): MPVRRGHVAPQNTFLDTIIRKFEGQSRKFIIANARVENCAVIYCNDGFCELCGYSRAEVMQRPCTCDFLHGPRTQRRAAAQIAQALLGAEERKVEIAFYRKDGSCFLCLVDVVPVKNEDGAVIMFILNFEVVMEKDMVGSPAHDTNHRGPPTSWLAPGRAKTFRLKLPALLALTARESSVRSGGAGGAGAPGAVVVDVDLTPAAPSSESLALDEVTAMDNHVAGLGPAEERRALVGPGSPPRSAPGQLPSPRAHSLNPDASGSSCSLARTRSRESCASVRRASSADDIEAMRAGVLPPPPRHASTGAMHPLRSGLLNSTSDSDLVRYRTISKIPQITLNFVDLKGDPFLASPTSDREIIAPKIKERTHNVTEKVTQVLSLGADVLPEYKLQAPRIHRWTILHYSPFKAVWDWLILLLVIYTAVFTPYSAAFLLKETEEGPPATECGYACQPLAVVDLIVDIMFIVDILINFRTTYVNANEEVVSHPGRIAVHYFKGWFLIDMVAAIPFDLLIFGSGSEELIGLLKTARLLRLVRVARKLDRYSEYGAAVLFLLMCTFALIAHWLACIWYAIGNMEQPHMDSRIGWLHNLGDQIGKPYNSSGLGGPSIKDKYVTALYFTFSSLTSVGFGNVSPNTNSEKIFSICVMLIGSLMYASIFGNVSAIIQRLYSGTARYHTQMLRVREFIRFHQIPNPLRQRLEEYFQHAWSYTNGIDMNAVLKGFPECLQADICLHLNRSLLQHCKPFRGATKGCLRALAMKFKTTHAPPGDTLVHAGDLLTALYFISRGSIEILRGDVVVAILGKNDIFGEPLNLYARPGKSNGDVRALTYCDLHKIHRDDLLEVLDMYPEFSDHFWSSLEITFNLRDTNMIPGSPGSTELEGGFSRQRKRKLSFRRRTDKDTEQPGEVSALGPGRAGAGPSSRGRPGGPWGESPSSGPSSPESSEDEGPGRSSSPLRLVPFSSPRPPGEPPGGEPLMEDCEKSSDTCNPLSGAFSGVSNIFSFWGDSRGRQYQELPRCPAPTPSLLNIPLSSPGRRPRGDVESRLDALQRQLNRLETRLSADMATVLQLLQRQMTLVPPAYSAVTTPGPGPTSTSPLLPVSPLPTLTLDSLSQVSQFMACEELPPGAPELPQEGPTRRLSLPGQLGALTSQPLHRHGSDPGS
`Cc1oc(-c2ccccc2F)nc1CN1CCC(C(=O)NC2CC2)CC1`: the “hERG current change (%, negative = inhibition) at 10uM” value was -34.3%.

As for `Cc1ccc(NS(=O)(=O)c2cccc(C(=O)NCC3CCCO3)c2)cc1` (stereo not shown), the “hERG current change (%, negative = inhibition) at 10uM” value was -10%.

For `CCOC(=O)Nc1c(O)ccc2oc(C)c(-c3ccccc3)c12`, the “hERG current change (%, negative = inhibition) at 10uM” value came to -1.49%.

Take `COc1ccc(CNC(=O)CCC(=O)N2CCN(S(=O)(=O)c3ccc(Cl)cc3)CC2)cc1`: the “hERG current change (%, negative = inhibition) at 10uM” value worked out at 22.3%.

Turning to `Cc1ccc(C(=O)Cn2ncsc2=N)cc1`, the “hERG current change (%, negative = inhibition) at 10uM” value is -12.5%.

Turning to `CCOC(=O)c1c(C)oc2ccc(OS(C)(=O)=O)cc12`, the “hERG current change (%, negative = inhibition) at 10uM” value came out at 1.04%.

Consider `C/C=C(/C)C(=O)O[C@@H]1c2c(ccc3ccc(=O)oc23)O[C@@H]1C(C)(C)OC(=O)/C(C)=C\C`, for which the “hERG current change (%, negative = inhibition) at 10uM” value is reported as -0.936%.

Consider `COc1ccc(/C=N/N=C/c2ccc(OC)c(O)c2)cc1O`, for which the “hERG current change (%, negative = inhibition) at 10uM” value was 23.2%.

As for `CCOC(=O)c1ccc(NC(=O)c2ccccc2C)cc1`, the “hERG current change (%, negative = inhibition) at 10uM” value was -21.2%.

`CC(C)(C)c1csc(NC(=O)c2ccc3nccnc3c2)n1`: the “hERG current change (%, negative = inhibition) at 10uM” value was -57.2%.

As to `CN=c1sc2ccccc2n1CC(O)c1ccccc1` (stereo not shown), the “hERG current change (%, negative = inhibition) at 10uM” value is recorded as -21.4%.

`Cl.N=c1sccn1CC(=O)Nc1ccc(S(N)(=O)=O)cc1`: the “hERG current change (%, negative = inhibition) at 10uM” value is 18.2%.

Regarding `COc1ccccc1NC(=O)CCS(=O)(=O)c1ccc2c(c1)NC(=O)C(C)S2` (stereo not shown), the “hERG current change (%, negative = inhibition) at 10uM” value was -4.76%.

Regarding `COCCNC(=O)CN(C(=O)CCC(=O)Nc1ccccn1)c1ccc(C)c(C)c1`, the “hERG current change (%, negative = inhibition) at 10uM” value is given as 16%.

As to `CCOC(=O)c1ccc2ncc(C(=O)OCC)c(NCCN3CCOCC3)c2c1`, the “hERG current change (%, negative = inhibition) at 10uM” value is recorded as -48.5%.

For the compound `CCN(Cc1ccccc1)C1CCN(Cc2ccccc2)CC1`, the “hERG current change (%, negative = inhibition) at 10uM” value worked out at -14.9%.

Turning to `COc1ccc(C(CNC(=O)c2ccco2)N2CCCC2)cc1` (stereo not shown), the “hERG current change (%, negative = inhibition) at 10uM” value was -7.05%.

Take `COc1ccc(NC(C)=O)cc1NC(=O)CN1CCN(S(=O)(=O)c2ccc(C(C)C)cc2)CC1`: the “hERG current change (%, negative = inhibition) at 10uM” value is given as -9.86%.

For the compound `CCN(CC)CCN(Cc1cc2cc(C)c(C)cc2[nH]c1=O)C(=S)NCc1ccco1`, the “hERG current change (%, negative = inhibition) at 10uM” value is recorded as -52.8%.

Consider `CCNC(=S)N1CCC(C(=O)c2ccc(Cl)cc2)CC1`, for which the “hERG current change (%, negative = inhibition) at 10uM” value is given as -16.8%.

`COc1ccc([N+](=O)[O-])cc1N(CC(O)CN(CC(C)C)CC(C)C)S(=O)(=O)c1ccccc1` (stereo not shown): the “hERG current change (%, negative = inhibition) at 10uM” value is -1.91%.

Consider `O=C(Nc1ccccc1C(=O)NCc1cccnc1)c1cccc([N+](=O)[O-])c1`, for which the “hERG current change (%, negative = inhibition) at 10uM” value is -1.36%.

Consider `CN(CC(CC(=O)Nc1nncs1)c1ccccc1)S(=O)(=O)c1ccc(Br)cc1` (stereo not shown), for which the “hERG current change (%, negative = inhibition) at 10uM” value is -55.4%.

In the case of `O=C(NNC(=S)NCc1ccco1)c1ccc(Cl)s1`, the “hERG current change (%, negative = inhibition) at 10uM” value is given as 14.5%.

In the case of `CCOC(=O)C1CCCN(C(=O)CCC(=O)Nc2ccc3nc(N4CCOCC4)cc(C)c3c2)C1` (stereo not shown), the “hERG current change (%, negative = inhibition) at 10uM” value is on record as -23.7%.

Turning to `CCC(=NCCN1CCOCC1)c1c(O)n(C2CCCCC2)c(=O)[nH]c1=O`, the “hERG current change (%, negative = inhibition) at 10uM” value is given as -6.76%.

For the compound `Cc1ccc(Nc2nc(N)nc(CN3CCc4ccccc4C3)n2)cc1`, the “hERG current change (%, negative = inhibition) at 10uM” value was -72.2%.

`O=C(C1=C[C@H](c2ccc(C(F)(F)F)cc2)C[C@H](OCc2ccc(CO)cc2)O1)N1CCN(Cc2ccc3c(c2)OCO3)CC1`: the “hERG current change (%, negative = inhibition) at 10uM” value was -19.5%.

Consider `CCN(CC)CCCNC(=O)c1sc2nc(-c3ccc(F)cc3)cn2c1C`, for which the “hERG current change (%, negative = inhibition) at 10uM” value is -71.1%.

Regarding `Cc1nn(-c2ccccc2)c2c1C(c1cccc([N+](=O)[O-])c1)N(c1ccccc1)C(=O)N2` (stereo not shown), the “hERG current change (%, negative = inhibition) at 10uM” value stood at 11.1%.

On to `CCNC(=O)/C(=C\c1ccc2c(c1)OCO2)NC(=O)c1ccc(Br)cc1`, for which the “hERG current change (%, negative = inhibition) at 10uM” value is listed as -69.7%.

For the compound `O=C(CNC(=O)c1ccco1)Nc1ccncc1`, the “hERG current change (%, negative = inhibition) at 10uM” value is listed as -5.14%.

Take `CCOc1cc(N2CCOCC2)c(OCC)cc1NC(=O)C1CC(=O)N(c2ccc(C)cc2)C1` (stereo not shown): the “hERG current change (%, negative = inhibition) at 10uM” value was -2.64%.

`O=c1[nH]c(=O)n(CCc2ccccc2)c(O)c1C=NC1CC1`: the “hERG current change (%, negative = inhibition) at 10uM” value came out at 3.17%.

For `O=C(c1ccco1)N1CCN(Cc2nnc(-c3ccccc3F)o2)CC1`, the “hERG current change (%, negative = inhibition) at 10uM” value is reported as 9.67%.

Turning to `Cc1ccc2c(c1)nnn2C1CCN(CC(=O)Nc2ccc3c(c2)OCCO3)CC1`, the “hERG current change (%, negative = inhibition) at 10uM” value is -55.5%.

As for `O=C(O)c1nn(CC(=O)N2CCN(c3ccccc3)CC2)c(=O)c2ccccc12`, the “hERG current change (%, negative = inhibition) at 10uM” value was 8.36%.

`CCOc1ccc(-c2n[nH]c(C)c2Oc2ccc(OC)cc2)c(O)c1`: the “hERG current change (%, negative = inhibition) at 10uM” value is reported as -6.31%.

As for `Cc1c(C(=O)N2CCN(c3ccccc3)CC2)sc2nc3n(c(=O)c12)CCC3`, the “hERG current change (%, negative = inhibition) at 10uM” value is 6.84%.

Take `CSc1nc2c(ccc3ccccc32)o1`: the “hERG current change (%, negative = inhibition) at 10uM” value is on record as 12.9%.

In the case of `CCN(CC)CCCn1c(=S)[nH]c2cc(OC)c(OC)cc2c1=O`, the “hERG current change (%, negative = inhibition) at 10uM” value is -2.6%.

With `Cc1cccc(C(=O)N2CCCC(Nc3ccc(C(C)C)cc3)C2)n1` (stereo not shown), the “hERG current change (%, negative = inhibition) at 10uM” value stood at 0.95%.

Take `CCCCn1c(NC(=O)c2ccco2)c(C(=O)OCC)c2nc3ccccc3nc21`: the “hERG current change (%, negative = inhibition) at 10uM” value was -42.1%.

`O=C(CSc1nc2ncccc2[nH]1)Nc1ccc2c(c1)OCO2`: the “hERG current change (%, negative = inhibition) at 10uM” value is 9.63%.

Consider `CCCCn1c(CCC)nc([N+](=O)[O-])c1Sc1ccc(Cl)cn1`, for which the “hERG current change (%, negative = inhibition) at 10uM” value is -53.2%.

With `N=c1c2c(ncn1CCCO)Oc1ccc3ccccc3c1C2c1ccccc1` (stereo not shown), the “hERG current change (%, negative = inhibition) at 10uM” value was -53.6%.
